Source: PubChem BioAssay
Shn3 inh set2: Schnurri-3 reporter inhibition in Clone20 osteoblasts; Clone20 osteoblast Shn3 3'UTR firefly luciferase, 24 h; inhibition, % at 12.5 µM; actives 0.52% (n = 360,000);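 active = mean inhibition of at least 75% with every replicate also reaching 75%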;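 also: 0% = median of neutral control wells and 100% = pilot-screen positive control compound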
CSC inhib: blocks cancer stem cells | actives 1.1% (n = 300,000) | AID 2717 | cancer stem cell-like cells viability, luminescence | inhibition, % at 7.5 µM; in the data active = inhibition above about 75%; tested in HMLE shEcad cells
PAX8 reporter: PAX8 transcriptional activity inhibition; RMG-I TPO-luciferase reporter, SteadyGlo, 24 h; AID 652154; inhibition, % at 12.6 µM; actives 1.2% (n = 360,000);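 active = mean replicate inhibition at least 60% with every replicate also reaching 60%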;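 also: luciferase light reporting Pax8 driven TPO promoter activity; plate controls were median of neutral control wells for no effect and mitoxantrone controls for full effect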
Mdm2-MdmX inh: disrupts the human Mdm2-MdmX interaction; O15151+Q00987; SaOS-2 split-luciferase Mdm2/MdmX complementation, luminescence; inhibition, % at 8 µM; actives 3% (n = 330,000);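 active = inhibition of at least 50% at 8 µM in the primary screen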
Target sequence (O15151 whole entry, looked up): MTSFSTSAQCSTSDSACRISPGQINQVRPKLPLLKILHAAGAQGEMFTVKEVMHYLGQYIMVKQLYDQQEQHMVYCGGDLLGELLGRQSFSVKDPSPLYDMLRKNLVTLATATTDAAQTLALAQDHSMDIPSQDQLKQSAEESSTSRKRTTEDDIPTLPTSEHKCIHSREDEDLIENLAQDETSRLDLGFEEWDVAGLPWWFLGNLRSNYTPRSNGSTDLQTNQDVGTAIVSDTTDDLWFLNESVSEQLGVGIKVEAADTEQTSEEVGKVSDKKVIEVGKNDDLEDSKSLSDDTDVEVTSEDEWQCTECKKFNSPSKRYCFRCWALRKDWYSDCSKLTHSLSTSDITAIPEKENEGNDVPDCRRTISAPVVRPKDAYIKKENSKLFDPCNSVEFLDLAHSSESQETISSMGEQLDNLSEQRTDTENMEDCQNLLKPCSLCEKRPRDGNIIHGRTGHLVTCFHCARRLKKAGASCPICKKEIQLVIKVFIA
Target sequence (Q00987 whole entry, looked up): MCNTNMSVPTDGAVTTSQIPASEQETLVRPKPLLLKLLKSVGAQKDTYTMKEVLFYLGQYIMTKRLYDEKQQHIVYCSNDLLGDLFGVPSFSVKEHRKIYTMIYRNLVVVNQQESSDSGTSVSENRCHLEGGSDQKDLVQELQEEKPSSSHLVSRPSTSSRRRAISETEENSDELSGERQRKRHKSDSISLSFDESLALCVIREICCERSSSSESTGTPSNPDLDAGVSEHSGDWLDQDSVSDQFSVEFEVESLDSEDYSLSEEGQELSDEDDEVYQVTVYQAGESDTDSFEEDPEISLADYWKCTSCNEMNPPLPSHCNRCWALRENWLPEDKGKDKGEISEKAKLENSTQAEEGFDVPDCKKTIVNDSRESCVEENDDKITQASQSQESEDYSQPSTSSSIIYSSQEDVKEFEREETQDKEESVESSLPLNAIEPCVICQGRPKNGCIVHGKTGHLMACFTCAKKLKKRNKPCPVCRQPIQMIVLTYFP
Gli-Sufu block: blocks Gli-Sufu signaling in a luciferase reporter; inhibition, % at 5 µM; AID 588413; Sufu-KO-LIGHT fibroblasts, Gli luciferase reporter luminescence; actives 0.74% (n = 340,000);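 active = inhibition above about 55%, limit read from the data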;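 also: 0% = DMSO-treated cells and 100% = wells with medium but no cells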
Beta apoptosis: beta cell apoptosis inhibition; INS-1E cytokine-induced death, ATP luminescence, 48 h; percent of positive-control rescue, neutral wells zero; protection from apoptosis, % (no concentration beside the values); actives 0.8% (n = 300,000);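 active = Every replicate reaches about 75%, or at least half do and their mean reaches it too, limit read from the data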;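 also: 0% = cytokine-treated negative control wells and 100% = positive control rescue; higher means more ATP so stronger rescue from cytokine killing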
* = called active by the depositor; · = not tested or not shown. In the library only some 4% were active in any assay of this set; here they are far more common.

SMILES	Shn3 inh set2	CSC inhib	PAX8 reporter	Mdm2-MdmX inh	Gli-Sufu block	Beta apoptosis
Cc1nn(Cc2ccc(Cl)cc2Cl)c(C)c1NC(=O)Cn1nc([N+](=O)[O-])c(Cl)c1C	22	·	·	-2	5	4
O=C1c2cccc(OCC(=O)N3CCCc4ccccc43)c2CCN1Cc1ccc(Br)cc1	51	52	6	41	7	7
Cc1ccc(C2CC(c3cccc(Cl)c3)n3nc(N)nc3N2)cc1 (stereo not drawn)	-12	-32	-2	-11	6	-1
Cc1ccc(-c2nc(C=Nc3ccc(O)cc3)c(O)o2)cc1	3	·	17	·	24	·
N=c1n(Cc2ccccc2)c2ccccc2n1CC(O)COc1ccccc1 (stereo not drawn)	89*	-19	10	38	42	18
Cc1cccc(Nc2nc(-c3ccc(O)cc3O)cs2)n1	-135	97*	-152	-86	-61	-1
CC(Sc1ncnc2ccccc12)C(=O)Nc1ccc2c(c1)OCCO2 (stereo not drawn)	29	13	63*	37	37	-6
CC(=O)N(C[C@H]1N[C@H](CO)[C@@H]1c1ccc(-c2cccnc2)cc1)C1CCCC1	·	·	11	·	·	·
C[C@@H]1CCCCO[C@H](CN(C)C(=O)Nc2ccc(C(F)(F)F)cc2)[C@@H](C)CN([C@@H](C)CO)C(=O)c2cc(NC(=O)C3CCCCC3)ccc2O1	·	·	27	·	·	·
Cc1ccc2nc(-c3ccc(O)c(O)c3)cn2c1	90*	37	13	-58	-2	16
COc1ccc(Sc2nc(-c3ccccn3)ncc2OC)cc1	32	-7	18	27	6	90*
COc1ccc(C2Nc3ccccc3C(=O)N2c2ccc(F)cc2)cc1CSc1ccccn1 (stereo not drawn)	-45	-13	136*	25	-37	-2
O=C(Nc1ccc(Cl)cc1)Nc1cccc(C(=O)O)c1	15	-3	86*	-1	-87	-4
COc1ccc([Si](C)(C)[C@H]2[C@H](CCO)O[C@@]3(C(=O)N(c4ccccc4)c4ccccc43)[C@@H]2C)cc1	·	·	103*	·	·	·
C[C@H](CO)N1C[C@H](C)[C@H](CN(C)C(=O)Nc2cccc3ccccc23)Oc2c(NC(=O)C3CCCCC3)cccc2C1=O	·	·	9	·	·	·
COc1ccc(-c2cc(C(=O)NNC(=O)c3csc(N4CCOCC4)n3)c3ccccc3n2)cc1OC	5	0	6	34	9	18
O=C(Nc1ccc(N2CCCCC2)cc1)c1cncc(Br)c1	-67	-17	·	-52	-114	-8
CC1=Nc2ccccc2/C1=C\c1sc(Nc2ccc(C)cc2)nc1O	9	85*	56	37	35	42
O=C(C[C@@H]1C[C@H]2c3cc(NC(=O)C4CCOCC4)ccc3O[C@H]2[C@H](CO)O1)NCc1ccc(Oc2ccccc2)cc1	·	·	90*	·	·	·
Cc1noc(C)c1S(=O)(=O)Nc1cccc2c1O[C@H](CN(C)S(=O)(=O)c1ccc(F)cc1)[C@H](C)CN([C@@H](C)CO)C2=O	·	·	-49	·	·	·
O=C(NNC(=O)c1ccccc1O)c1ccc(Cl)c(S(=O)(=O)N2CCc3ccccc32)c1	82	10	48	49	63*	83*
C[C@@H]1CN([C@H](C)CO)C(=O)c2cc(NC(=O)Nc3ccc(F)cc3)ccc2O[C@@H](C)CCCCO[C@H]1CN(C)S(=O)(=O)c1ccc(F)cc1	·	·	86*	·	·	·
O=C(Cc1c(Cl)cccc1Cl)Nc1ccncc1Cl	39	9	-4	3	8	3
CCCNC(=O)N1C[C@H](C)[C@@H](OC)CN(C)C(=O)c2cc(NC(=O)CCC)ccc2OC[C@H]1C	·	·	4	·	·	·
